Measurements reported in PubChem BioAssay (NCI).
The panel holds about 79,000 compounds, 15% with a hit somewhere; the sample as a whole holds those more often. The source made the active and inactive calls. Rule as the data show it: active = growth inhibition above about 70%; inactive = the rest.

What was measured:
[1] = NCI Yeast Anticancer Drug Screen. Data for the rad50 strain (AID 155);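 also: 0% = growth of vehicle-only cultures of the same strain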; conditions: S. cerevisiae rad50 strain growth inhibition; at 50.0 µM; active compounds read high
Procedure, shortened: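 Yeast carrying a defined DNA repair defect were exposed to test compounds, and growth was compared with vehicle-treated controls to give percent inhibition.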

[2] = NCI Yeast Anticancer Drug Screen. Data for the mec2-1 strain (AID 157); conditions: S. cerevisiae mec2-1 strain, at 50.0 µM, active compounds read high
Procedure, shortened: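 Yeast mec2-1 mutant treated with compound. Readout: growth inhibition vs vehicle controls.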

[3] = NCI Yeast Anticancer Drug Screen. Data for the sgs1 mgt1 strain (AID 161);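 also: 0% = growth of cultures given vehicle only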; conditions: S. cerevisiae sgs1 mgt1 strain, at 50.0 µM, active compounds read high
Procedure, shortened: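 Mutant yeast exposed to compound; growth scored against vehicle-only wells.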

[4] = NCI Yeast Anticancer Drug Screen. Data for the cln2 rad14 strain (AID 165);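 also: 0% = growth equal to vehicle treated cultures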; conditions: S. cerevisiae cln2 rad14 strain, at 50.0 µM, active compounds read high
Procedure, shortened: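 cln2 rad14 yeast strain; compound exposure; growth inhibition read vs vehicle controls.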

[5] = NCI Yeast Anticancer Drug Screen. Data for the bub3 strain (AID 167); conditions: S. cerevisiae bub3 mutant strain, at 50.0 µM, active compounds read high
Procedure, shortened: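 Compounds were applied to a genetically altered yeast strain carrying a cell-cycle control defect. Growth inhibition was scored against vehicle-treated controls.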

[6] = NCI Yeast Anticancer Drug Screen. Data for the mlh1 rad18 strain (AID 175); conditions: S. cerevisiae mlh1 rad18 strain growth inhibition; at 50.0 µM; active compounds read high
Procedure, shortened: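 Yeast w/ defined DNA-repair lesions; compound exposure; growth vs vehicle controls → % inhibition.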

Measured: growth inhibition

O=S(=O)(N=S(c1ccccc1)c1ccccc1)c1ccccc1
inactive: [1] -67% | [2] -66.2% | [3] -63.1% | [4] -20.9% | [5] -59.6% | [6] -51.2%

COC(=O)C1=C(\N2CCOCC2)CCCC/C=C\1C(=O)OC
inactive: [1] -2.55% | [2] 1.15% | [3] -4.9% | [4] -10.3% | [5] 3.65% | [6] -4.5%

CC[N+](C)(CC)Cc1ccccc1[N+](=O)[O-]
inactive: [1] -32.8% | [2] -47.3% | [3] -25.9% | [4] 2.85% | [5] -38.8% | [6] -28.6%

CC(C)c1ccc([N+](=O)[O-])cc1
inactive: [1] 31.5% | [2] 11.1% | [3] 11.2% | [4] 26.6% | [5] 5.95% | [6] 16.9%

CCOC(=O)c1[nH]c(C)c(/C(C)=N\NC(N)=O)c1C
inactive: [1] -20.2% | [2] -14.7% | [3] -7.4% | [4] -20.9% | [5] 8% | [6] 10.5%

[Fe+2].[NH-]C(Cc1ccc(O)cc1)C(=O)O.[NH-]C(Cc1ccc(O)cc1)C(=O)O (stereo unspecified)
inactive: [1] 15.1% | [2] 8.25% | [3] 24.1% | [4] 23.4% | [5] -2.4% | [6] 30.1%

CC(C)(C)N(OC(=O)c1ccccc1)C(=O)c1ccccc1
inactive: [1] 3.25% | [2] 4.35% | [3] 0.4% | [4] 5.45% | [5] 0.6% | [6] 14.4%

OCc1ccc(CO)cc1
inactive: [1] 18.4% | [2] 29.6% | [3] -15.6% | [4] -4.2% | [5] 8.65% | [6] 7.2%

CC[C@H]1OC(=O)[C@H](C)[C@@H](OC2CC(C)(OC)C(O)C(C)O2)[C@H](C)[C@@H](OC2OC(C)CC(N(C)C)C2OC(=O)CCC2CCCC2)[C@](C)(O)C[C@@H](C)C(=O)[C@H](C)[C@@H](O)[C@]1(C)O (stereo partly specified)
inactive: [1] 3.25% | [2] -6.95% | [3] 4.05% | [4] 0.65% | [5] 7.3% | [6] -9.55%

S=C(Nc1ccccc1)N1CC2C3CCC(O3)C2C1 (stereo unspecified)
inactive: [1] 16.6% | [2] 12.6% | [3] 10.2% | [4] 3.15% | [5] 22.5% | [6] 22.6%

CCCC(=O)Oc1ccc(C(C)(C)C)cc1C
inactive: [1] -5.65% | [2] -19.1% | [3] 3.4% | [4] -19.3% | [5] -0.5% | [6] -8.6%

CCCC1OC(C2CC=CCC2C)OCC1CC (stereo unspecified)
inactive: [1] -9.25% | [2] 6.55% | [3] 2.95% | [4] -17.9% | [5] -3.45% | [6] -46%

OC1CCCNC1 (stereo unspecified)
inactive: [1] 16.9% | [2] -4.5% | [3] 21.1% | [4] 18.1% | [5] 14.5% | [6] 30.2%

COC(=O)c1cc2/c(=N/O)c3ccccc3sc2o1
inactive: [1] -0.45% | [2] -23.1% | [3] -2.1% | [4] 0.75% | [5] -16.4% | [6] -28.8%

NC(=S)c1ccccn1
inactive: [1] 18.6% | [2] 11.4% | [3] 32.8% | [4] -22.5% | [5] 2.4% | [6] 26.9%

CCCCCC(=O)Cc1cc(O)cc2c1C(=O)Oc1cc(O)c(C(=O)O)c(CCCCC)c1O2
inactive: [1] 26.1% | [2] 7.45% | [3] 32% | [4] 17.8% | [5] 16.4% | [6] 16.9%

COc1ccc(C(C#N)NC23CC4CC(CC(C4)C2)C3)cc1OC (stereo unspecified)
inactive: [1] -11.8% | [2] -19.8% | [3] -25.1% | [4] -15.2% | [5] -56.2% | [6] -19.5%

COCCOC(=O)c1ccccc1O
inactive: [1] 5.45% | [2] 13.8% | [3] 13.8% | [4] 2.95% | [5] -13.2% | [6] -1.25%

C/C=C/C(=O)Oc1ccccc1/C=C/C(=O)CCCCCC
inactive: [1] 15.2% | [2] 11.1% | [3] 23.6% | [4] 8.25% | [5] 10.9% | [6] 10.9%

CC(C)(C)[N+](=O)[O-]
inactive: [1] -17.2% | [2] -27.1% | [3] -10.7% | [4] 4.95% | [5] 1.4% | [6] 17.1%

COc1ccccc1NC(=O)CC(=O)n1nc(-c2ccccc2)c(N=Nc2ccccc2[N+](=O)[O-])c1-c1ccccc1
inactive: [1] -0.4% | [2] -15.5% | [3] 27.9% | [4] 0.5% | [5] 25.3% | [6] 15.5%

O=C(O)CCC(=O)Nc1ccc(Cl)cc1
inactive: [1] 8% | [2] 5.7% | [3] -0.05% | [4] -16.1% | [5] 5.15% | [6] 5.55%

O=c1[nH]nc(-c2ccc(Cl)cc2)[nH]1
inactive: [1] 9.35% | [2] -4.25% | [3] -3.85% | [4] -30.1% | [5] -5.8% | [6] -3.9%

Cc1ccc(CS(=O)(=O)c2ccc(C)cc2)cc1
inactive: [1] -3.3% | [2] -0.45% | [3] -4.2% | [4] -36.8% | [5] -22.9% | [6] -2.35%

CN(C)C1C=CS(=O)(=O)C1 (stereo unspecified)
inactive: [1] -9.55% | [2] -13.9% | [3] -4.4% | [4] -47.5% | [5] 0.95% | [6] -4.95%

O=C(NCO)NCOCn1c(=O)n(CO)c(=O)n(CO)c1=O
inactive: [1] 5.05% | [2] -22.6% | [3] -2.5% | [4] 29.9% | [5] 9.7% | [6] -15.9%

Cc1n[nH]c(=S)[nH]c1=S
inactive: [1] -14.3% | [2] -5.1% | [3] 9.4% | [4] -42.1% | [5] -23.2% | [6] 14.4%

c1ccc(CCN2CCN(CCc3ccccn3)CC2)nc1
inactive: [1] 6.25% | [2] 6% | [3] -6.95% | [4] -19.6% | [5] 3.8% | [6] 0.2%

c1cc2c3c(cccc3c1)N=S=N2
inactive: [1] 25.4% | [2] -7.45% | [3] 10.1% | [4] -62.6% | [5] 20.9% | [6] 12.2%

O=C(c1cc([N+](=O)[O-])cc([N+](=O)[O-])c1)N1CCCC1
inactive: [1] -45.8% | [2] -20.7% | [3] -2.75% | [4] -25.1% | [5] 16.4% | [6] 9.2%

COc1cc(Nc2cc(Cl)cc(Cl)c2)nc(N)n1
inactive: [3] 6.5% | [4] 7.9% | [5] 9.35%
active: [1] 76.4% | [2] 81% | [6] 89.6%

CCCCC(NC(=O)OCc1ccccc1)C(=O)NC(Cc1c[nH]c2ccccc12)C(=O)O (stereo unspecified)
inactive: [1] 37.6% | [2] 3.9% | [3] 14.7% | [4] 17.8% | [5] 0.4% | [6] 9.25%

Cc1ccc([N+](=O)[O-])cc1NC(=O)NCCCl
inactive: [1] -11.1% | [2] 4.55% | [3] 5.5% | [4] -1% | [5] -11.1% | [6] -9.05%

COc1cc(C(=O)NC(=S)Nc2csc(-c3ccc(F)cc3)n2)cc(OC)c1OC
inactive: [1] 14.9% | [2] -12.8% | [3] 8.65% | [4] 16.9% | [5] -0.75% | [6] 11.7%

CCCCCCCC(=O)N(CC)CC
inactive: [1] 13.5% | [2] -4.05% | [3] 25.4% | [4] -17.1% | [5] 1.6% | [6] 8.75%

CSc1nc2ccc(NCn3c(=O)sc4cc(Br)ccc43)cc2s1
inactive: [1] 1% | [2] 38.9% | [3] 4.6% | [4] 30.9% | [5] 65.5% | [6] 42%

NC(CSS(=O)(=O)O)=NCCCCC1CCCCC1
inactive: [1] -6.3% | [2] -2.75% | [3] 7.35% | [4] -6.25% | [5] 0.1% | [6] 16.4%

BrCCOc1ccccc1
inactive: [1] 19.4% | [2] 8% | [3] -28.6% | [4] -29.5% | [5] -8.3% | [6] -25.5%

Cc1nnc(CC#N)n1NC(=O)CC#N
inactive: [1] 3.95% | [2] -3.15% | [3] -2.7% | [4] -18% | [5] 8.65% | [6] 9.95%

Fc1ccc(C2SCc3nc4ccccc4n32)cc1F (stereo unspecified)
inactive: [1] -49.9% | [2] -1.3% | [3] 24.3% | [4] 1.25% | [5] -13.8% | [6] 18.6%

COc1ccccc1NC(=S)N/N=C/c1ccccn1
inactive: [1] -16.6% | [2] 15.9% | [3] 24.4% | [4] 8.95% | [5] 17.7% | [6] 14%
